Results published in PubChem BioAssay (EPA / NIEHS).
Records with an inconclusive call do not appear. Activity calls are given as the source filed them. Rule for the calls, unless noted: active = hit-call score of the fitted dose curve at least 0.9, where 1 is the maximum; inconclusive = response in the unintended direction; inactive = score below 0.9.

Columns and labels:
[1] = ATG_VDRE_CIS: Attagene CIS-FACTORIAL HepG2 Assay for human Vitamin D Receptor Element (VDRE) (AID 2282968; active = hit-call score of the fitted dose curve at least 0.9, where 1 is the maximum; inactive = score below 0.9); details: HepG2 VDRE cis-reporter transcription, actives raise or lower the signal
Procedure, shortened: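 Compounds were applied for 24 h to HepG2 cells transfected with promoter-regulated reporter units. Total RNA was reverse-transcribed, and reporter amplicons were fluorescently labelled and sized by capillary electrophoresis.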

[2] = target: Nuclear receptor subfamily 1 group I member 3 (Homo sapiens) (UniProt Q14994); assay: ATG_CAR_TRANS: Attagene TRANS-FACTORIAL HepG2 Assay for human Constitutive Androstane Receptor (CAR) (AID 2282969); details: HepG2 Attagene TRANS-FACTORIAL CAR reporter;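 note: activators raise reporter mRNA above DMSO so AC50 marks induction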
Procedure, shortened: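 Transiently transfected HepG2, multiplex TRANS reporters (CAR-Gal4 chimera driving GAL4-UAS reporter). 24 h dosing. Readout: reporter transcript by RT-PCR + capillary electrophoresis, fluorescence intensity; positive direction vs DMSO.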

[3] = ATG_M_19_TRANS: Attagene TRANS-FACTORIAL HepG2 Assay for M19 Transcription Factor (Internal Marker) (AID 2282974); details: HepG2 Attagene TRANS-FACTORIAL M19 internal marker reporter
Procedure, shortened: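 Background-control readout: after 24 h chemical exposure of transfected HepG2 carrying GAL4-driven reporter units, RNA was reverse-transcribed, amplified, fluorescently labeled and sized by capillary electrophoresis; gain-of-signal fit against DMSO.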

[4] = ATG_GAL4_TRANS: Attagene TRANS-FACTORIAL HepG2 Assay for GAL4 (Internal Marker) (AID 2282976); details: HepG2 Attagene TRANS GAL4 internal marker reporter
Procedure, shortened: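 Liver HepG2 line bearing multiplexed GAL4-UAS reporter constructs; 24 h chemical treatment. Transcripts were quantified as fluorescent fragments on capillary electrophoresis after RT-PCR and HpaI cut, with activity fitted upward from DMSO.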

[5] = target: Estrogen-related receptor gamma (Homo sapiens) (UniProt P62508); assay: ATG_ERRg_TRANS: Attagene TRANS-FACTORIAL HepG2 Assay for human Estrogen-Related Receptor gamma (ERRg) (AID 2282977); details: HepG2 Attagene TRANS reporter, ERRg transactivation;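 note: hits increase reporter signal over DMSO so potencies reflect activators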
Procedure, shortened: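 Exogenous NR-Gal4 chimera activity measured as reporter transcript induction after 24 h in transiently transfected HepG2 cells. RNA reverse-transcribed, PCR-amplified, 6-FAM-labelled and resolved by capillary electrophoresis; increase over DMSO baseline.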

[6] = target: X-box-binding protein 1 (Homo sapiens) (UniProt P17861); assay: ATG_Xbp1_CIS: Attagene CIS-FACTORIAL HepG2 Assay for human X-box Binding Protein 1 (XBP1) (AID 2282972; active = hit-call score of the fitted dose curve at least 0.9, where 1 is the maximum; inactive = score below 0.9); details: HepG2 XBP1 cis-element reporter, Attagene multiplex; actives raise or lower the signal
Procedure, shortened: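 Multiplexed cis-reporter readout in transfected HepG2 liver cells. Exposure lasted 24 hours. Activity in either direction was fitted against DMSO as negative control and baseline.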

[7] = target: Estrogen receptor (Homo sapiens) (UniProt P03372); assay: ATG_ERa_TRANS: Attagene TRANS-FACTORIAL HepG2 Assay for human Estrogen Receptor alpha (ERa) (AID 2282970); details: HepG2 Attagene TRANS ERa GAL4 reporter, mRNA
Procedure, shortened: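 Signal derives from fluorescence of labelled reporter PCR fragments separated by capillary electrophoresis. HepG2 cells transiently carrying multiple GAL4-UAS reporter units were treated 24 hours, and induction above DMSO baseline was fitted as activity.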

[8] = target: Steroid hormone receptor ERR1 (Homo sapiens) (UniProt P11474); assay: ATG_ERRa_TRANS: Attagene TRANS-FACTORIAL HepG2 Assay for human Estrogen-Related Receptor alpha (ERRa) (AID 2282971); details: HepG2 Attagene TRANS reporter, ERRa transactivation
Procedure, shortened: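 Signal gain relative to DMSO for an ERRa-Gal4 chimeric receptor, read as reporter mRNA by RT-PCR/capillary electrophoresis. Human HepG2 liver cells, transient multiplex reporter transfection, 24 h chemical exposure.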

[9] = target: Glucocorticoid receptor (Homo sapiens) (UniProt P04150); assay: ATG_GR_TRANS: Attagene TRANS-FACTORIAL HepG2 Assay for human Glucocorticoid Receptor (GR) (AID 2282978); details: HepG2 Attagene TRANS GR reporter, mRNA transcription;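 note: activators score as hits since higher reporter transcript over DMSO is fitted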
Procedure, shortened: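 Readout is reporter transcript from a chimeric GR-Gal4 acting on GAL4-UAS in transfected human HepG2 liver cells after 24 h exposure, quantified by RT-PCR and capillary electrophoresis. Activation fitted upward against DMSO.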

[10] = target: Androgen receptor (Homo sapiens) (UniProt P10275); assay: ATG_AR_TRANS: Attagene TRANS-FACTORIAL HepG2 Assay for human Androgen Receptor (AR) (AID 2282973); details: HepG2 Attagene TRANS-FACTORIAL AR reporter transcription
Procedure, shortened: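 Chimeric nuclear receptor–Gal4 activity was assessed in human HepG2 hepatocytes after 24 h chemical dosing. Induced reporter mRNA was detected via labelled RT-PCR fragments on capillary electrophoresis, and gain of signal was analysed against DMSO.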

Measured: AC50

Estrogen receptor (Homo sapiens), sequence (P03372 whole entry, looked up, the tested form may be a part): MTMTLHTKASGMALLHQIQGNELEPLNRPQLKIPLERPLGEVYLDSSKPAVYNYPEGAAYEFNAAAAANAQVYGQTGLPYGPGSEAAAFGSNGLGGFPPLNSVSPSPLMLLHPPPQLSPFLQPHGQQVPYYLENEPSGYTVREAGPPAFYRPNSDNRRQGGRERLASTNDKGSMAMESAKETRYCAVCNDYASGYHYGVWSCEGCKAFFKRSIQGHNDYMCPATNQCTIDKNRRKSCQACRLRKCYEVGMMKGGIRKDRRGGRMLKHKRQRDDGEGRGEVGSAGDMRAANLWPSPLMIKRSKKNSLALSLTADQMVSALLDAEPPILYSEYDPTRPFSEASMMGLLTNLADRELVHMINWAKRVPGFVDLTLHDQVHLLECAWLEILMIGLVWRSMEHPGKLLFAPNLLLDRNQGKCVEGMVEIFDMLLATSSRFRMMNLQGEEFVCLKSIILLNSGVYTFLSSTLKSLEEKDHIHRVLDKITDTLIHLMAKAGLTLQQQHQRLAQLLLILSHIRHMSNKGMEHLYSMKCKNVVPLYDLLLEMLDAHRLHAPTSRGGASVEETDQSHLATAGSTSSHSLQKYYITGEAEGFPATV
X-box-binding protein 1 (Homo sapiens), sequence (P17861 whole entry, looked up): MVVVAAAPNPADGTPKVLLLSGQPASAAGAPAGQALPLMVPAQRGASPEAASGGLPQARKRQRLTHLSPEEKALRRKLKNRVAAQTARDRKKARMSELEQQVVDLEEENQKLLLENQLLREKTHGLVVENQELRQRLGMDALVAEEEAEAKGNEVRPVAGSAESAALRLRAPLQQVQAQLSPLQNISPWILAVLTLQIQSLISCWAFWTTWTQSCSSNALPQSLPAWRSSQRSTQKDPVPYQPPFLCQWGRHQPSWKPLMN
Estrogen-related receptor gamma (Homo sapiens), sequence (P62508 whole entry, looked up, the tested form may be a part): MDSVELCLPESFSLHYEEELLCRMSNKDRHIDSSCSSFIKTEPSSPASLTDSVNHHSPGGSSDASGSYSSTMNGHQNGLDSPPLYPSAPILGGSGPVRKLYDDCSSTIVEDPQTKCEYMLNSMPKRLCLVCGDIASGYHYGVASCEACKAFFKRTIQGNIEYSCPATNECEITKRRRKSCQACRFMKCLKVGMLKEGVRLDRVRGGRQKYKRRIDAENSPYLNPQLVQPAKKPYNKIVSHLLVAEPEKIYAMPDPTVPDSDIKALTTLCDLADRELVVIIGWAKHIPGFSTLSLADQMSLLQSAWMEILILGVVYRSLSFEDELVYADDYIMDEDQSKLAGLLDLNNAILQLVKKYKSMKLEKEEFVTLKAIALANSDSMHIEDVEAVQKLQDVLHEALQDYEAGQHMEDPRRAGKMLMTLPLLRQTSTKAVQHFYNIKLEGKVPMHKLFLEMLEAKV
Nuclear receptor subfamily 1 group I member 3 (Homo sapiens), sequence (Q14994 whole entry, looked up, the tested form may be a part): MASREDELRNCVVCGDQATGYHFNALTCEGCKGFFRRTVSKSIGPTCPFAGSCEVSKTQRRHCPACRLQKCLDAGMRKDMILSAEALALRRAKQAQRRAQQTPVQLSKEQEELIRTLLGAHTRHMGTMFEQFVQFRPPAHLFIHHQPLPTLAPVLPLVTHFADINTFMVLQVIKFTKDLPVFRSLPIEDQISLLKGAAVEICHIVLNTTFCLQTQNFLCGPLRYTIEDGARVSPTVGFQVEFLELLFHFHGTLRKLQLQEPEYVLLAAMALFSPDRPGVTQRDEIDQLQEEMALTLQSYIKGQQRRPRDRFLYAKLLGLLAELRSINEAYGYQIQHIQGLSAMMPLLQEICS
Glucocorticoid receptor (Homo sapiens), sequence (P04150 whole entry, looked up, the tested form may be a part): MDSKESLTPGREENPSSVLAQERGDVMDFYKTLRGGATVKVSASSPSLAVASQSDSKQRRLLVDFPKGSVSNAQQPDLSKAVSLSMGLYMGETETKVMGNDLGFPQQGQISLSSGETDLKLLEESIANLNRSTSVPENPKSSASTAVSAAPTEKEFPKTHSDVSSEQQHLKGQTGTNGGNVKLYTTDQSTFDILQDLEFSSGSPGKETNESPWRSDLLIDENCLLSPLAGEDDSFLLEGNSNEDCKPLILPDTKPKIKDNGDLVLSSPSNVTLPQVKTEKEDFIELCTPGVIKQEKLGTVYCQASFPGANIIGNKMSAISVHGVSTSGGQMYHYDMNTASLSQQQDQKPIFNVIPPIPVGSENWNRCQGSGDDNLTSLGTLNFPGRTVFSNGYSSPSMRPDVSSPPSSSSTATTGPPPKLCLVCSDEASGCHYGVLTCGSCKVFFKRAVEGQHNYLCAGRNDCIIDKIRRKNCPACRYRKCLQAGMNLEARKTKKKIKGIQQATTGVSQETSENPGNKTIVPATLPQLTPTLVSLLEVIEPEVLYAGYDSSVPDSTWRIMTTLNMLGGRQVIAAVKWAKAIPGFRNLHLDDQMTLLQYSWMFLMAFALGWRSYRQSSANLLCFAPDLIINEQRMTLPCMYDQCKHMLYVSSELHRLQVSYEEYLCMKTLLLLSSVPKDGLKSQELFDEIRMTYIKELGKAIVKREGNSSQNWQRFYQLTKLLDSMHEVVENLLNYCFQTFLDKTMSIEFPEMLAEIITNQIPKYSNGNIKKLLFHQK
Steroid hormone receptor ERR1 (Homo sapiens), sequence (P11474 whole entry, looked up, the tested form may be a part): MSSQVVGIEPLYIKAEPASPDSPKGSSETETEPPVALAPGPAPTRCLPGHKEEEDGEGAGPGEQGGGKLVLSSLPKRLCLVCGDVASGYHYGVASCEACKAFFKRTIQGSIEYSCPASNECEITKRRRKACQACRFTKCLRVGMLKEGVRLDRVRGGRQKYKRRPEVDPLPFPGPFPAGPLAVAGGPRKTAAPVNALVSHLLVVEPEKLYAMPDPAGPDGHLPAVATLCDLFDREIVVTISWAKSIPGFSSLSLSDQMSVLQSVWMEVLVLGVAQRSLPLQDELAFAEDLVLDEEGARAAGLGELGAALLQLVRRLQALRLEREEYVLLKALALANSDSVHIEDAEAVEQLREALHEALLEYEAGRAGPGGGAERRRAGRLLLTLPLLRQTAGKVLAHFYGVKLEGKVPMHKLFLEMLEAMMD
Androgen receptor (Homo sapiens), sequence (P10275 whole entry, looked up, the tested form may be a part): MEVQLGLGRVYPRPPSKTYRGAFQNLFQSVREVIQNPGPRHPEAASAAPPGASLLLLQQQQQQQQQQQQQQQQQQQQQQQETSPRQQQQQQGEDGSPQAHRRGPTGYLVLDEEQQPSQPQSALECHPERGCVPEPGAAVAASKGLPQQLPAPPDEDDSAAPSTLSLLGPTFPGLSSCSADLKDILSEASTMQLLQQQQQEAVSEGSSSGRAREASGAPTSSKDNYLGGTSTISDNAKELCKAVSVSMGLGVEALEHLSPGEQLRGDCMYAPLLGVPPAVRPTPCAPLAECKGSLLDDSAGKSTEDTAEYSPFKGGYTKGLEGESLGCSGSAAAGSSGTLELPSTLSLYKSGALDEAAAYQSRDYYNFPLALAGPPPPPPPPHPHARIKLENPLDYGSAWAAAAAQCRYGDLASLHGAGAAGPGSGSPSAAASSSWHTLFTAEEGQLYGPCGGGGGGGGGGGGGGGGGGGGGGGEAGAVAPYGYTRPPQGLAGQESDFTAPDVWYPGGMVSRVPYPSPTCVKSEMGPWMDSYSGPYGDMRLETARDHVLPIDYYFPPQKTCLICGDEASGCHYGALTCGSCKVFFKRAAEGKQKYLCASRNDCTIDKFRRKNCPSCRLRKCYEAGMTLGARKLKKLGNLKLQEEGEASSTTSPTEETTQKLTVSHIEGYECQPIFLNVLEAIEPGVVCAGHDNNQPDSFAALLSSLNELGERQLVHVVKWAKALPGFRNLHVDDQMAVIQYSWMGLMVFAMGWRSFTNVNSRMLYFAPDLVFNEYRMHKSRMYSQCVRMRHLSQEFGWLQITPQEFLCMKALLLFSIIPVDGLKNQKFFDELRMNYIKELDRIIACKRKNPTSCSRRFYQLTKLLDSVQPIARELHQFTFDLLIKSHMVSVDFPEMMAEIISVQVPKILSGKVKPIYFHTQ

CCOC(=O)C(SP(=S)(OC)OC)c1ccccc1 (stereo not drawn)
inactive: [1] | [2] | [3] | [4] | [5]

Nc1cccnc1
active: [1] 50.1 µM
inactive: [2] | [6]

CN(C)c1ccc(N=O)cc1
inactive: [1] | [7] | [8] | [6] | [5] | [9]

ClCCCCl
inactive: [1] | [2] | [6] | [9]

c1cc[c]([Sb]([c]2ccccc2)[c]2ccccc2)cc1
inactive: [1] | [2] | [6] | [10] | [9]

O=[N+]([O-])c1cc([As](=O)(O)O)ccc1O
inactive: [1] | [7] | [8] | [6] | [4] | [9]

C[C@@H]1O[C@@H](O[C@H]2C[C@@H](O)[C@]3(CO)[C@H]4[C@H](O)C[C@]5(C)[C@@H](C6=CC(=O)OC6)CC[C@]5(O)[C@@H]4CC[C@]3(O)C2)[C@H](O)[C@H](O)[C@H]1O
inactive: [1] | [2] | [3]

NC(=O)c1ccc(N)nc1
inactive: [1] | [2] | [6] | [10] | [3] | [9]

BrCc1ccc(Br)cc1
inactive: [1] | [2] | [6] | [4]

C#CCO
inactive: [1] | [2] | [6] | [4]

Cc1ccc(CCl)cc1
not listed: [2] | [3] | [5]
inactive: all other assays above

C=CCN=C=S
inactive: [1] | [7] | [8] | [6] | [3] | [4]

Nc1ccc(-c2ccccc2)cc1
inactive: [1]
active: [7] 14.8 µM

CC(C)(C)c1cc([N+](=O)[O-])cc(C(C)(C)C)c1O
active: [1] 3.16 µM
inactive: [7] | [8] | [3] | [5]

O=C(Nc1ccc(Br)cc1)c1cc(Br)cc(Br)c1O
inactive: [7] | [8] | [3] | [4] | [5]
active: [1] 6.47 µM | [6] 4.92 µM

CC(C)(C)c1ccccc1O
active: [1] 129 µM | [6] 165 µM
inactive: [2] | [3] | [9]

CC1(C)COP(Oc2ccccc2)OC1
not listed: [3] | [7] | [8]
inactive: all other assays above

CCOc1ccc(N)cc1
inactive: [1] | [7] | [8] | [3] | [5]

O=C1c2ccccc2C(=O)C1C(=O)C(c1ccccc1)c1ccc(Cl)cc1 (stereo not drawn)
active: [1] 2.93 µM | [6] 5.66 µM | [3] 163 µM
not listed: [2] | [4]
inactive: all other assays above
